Results on 15 compounds are retold here after PubChem BioAssay (EPA / NIEHS).

Calls of active or inactive are those of the source. The calls were made as follows: active = hit-call score of the fitted dose curve at least 0.9, where 1 is the maximum; inactive = score below 0.9.

A short description of the first test: APR_HepG2_P-H2AX_72hr: Apredica 72-hour HepG2 Assay for H2AX Phosphorylation (AID 2282916).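 Also: phospho-histone H2A.x immunostain intensity per cell marking DNA damage.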 The conditions noted are these: imaging, actives raise or lower the signal. The method, boiled down: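 HepG2 cells treated 72 h at 0.39–200 uM, 0.5% DMSO final, duplicates. Formaldehyde-fixed, Triton-permeabilised, immunostained for phospho-H2A.x with Hoechst; fluorescence imaged at 20x, bidirectional fit versus DMSO.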
As usually defined, the AC50 is the concentration at which the activity in the assay is half-maximal. For `CN(Cc1cnc2nc(N)nc(N)c2n1)c1ccc(C(=O)N[C@@H](CCC(=O)O)C(=O)O)cc1`, the AC50 is 0.0391 µM (active).

In the case of `O=C1NS(=O)(=O)c2ccccc21`, the compound was classed as inactive.

In the case of `CCCCCCCCCCCCOS(=O)(=O)O`, the compound was classed as inactive.

Take `Cc1[nH]nc2c1N=C(c1ccccc1Cl)c1cc([N+](=O)[O-])ccc1N2`: the AC50 was 19.8 µM (active).

`CCCCC=O`: the call was inactive.

Take `CN(C)CCOC(c1ccccc1)c1ccccc1`: the AC50 is 114 µM (active).

As to `N=C(N)c1ccc(OCCCCCOc2ccc(C(=N)N)cc2)cc1`, the AC50 is 25.1 µM (active).

For `CCCCC(CC)C(=O)O` (stereo unspecified), the call was inactive.

For `O=C(c1ccccc1)c1ccccc1`, the compound was called inactive.

`O=C(CCCN1CCC(O)(c2ccc(Cl)cc2)CC1)c1ccc(F)cc1`: the AC50 is 33 µM (active).

For the compound `CCCCCCCCCCCCCCC`, the compound was classed as inactive.

On to `CCCCc1oc2ccccc2c1C(=O)c1cc(I)c(OCCN(CC)CC)c(I)c1`, for which the AC50 is 75.5 µM (active).

Consider `CS(=O)(=O)c1ccc([C@@H](CC2CCCC2)C(=O)Nc2cnccn2)cc1Cl`, for which the result was inactive.

Turning to `CC(=O)Nc1ccc(O)cc1`, the result was inactive.

With `OCC(CO)(CBr)CBr`, the compound was called inactive.

The next test in a line: APR_HepG2_MitoMembPot_72hr: Apredica 72-hour HepG2 Assay for Mitochondrial Membrane Potential (AID 2282917). The conditions noted are these: imaging, actives raise or lower the signal. The method, boiled down:
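HepG2 cells dosed 72 hr with compound at 0.39–200 uM in duplicate, 0.5% v/v DMSO final. Mitochondria stained with 250 nM MitoTracker Red CMXRos for 30 min before formaldehyde fixation, imaged by high-content fluorescence; bidirectional fit versus DMSO.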
Regarding `CN(Cc1cnc2nc(N)nc(N)c2n1)c1ccc(C(=O)N[C@@H](CCC(=O)O)C(=O)O)cc1`, the AC50 is 19.8 µM (active).

Turning to `O=C1NS(=O)(=O)c2ccccc21`, the call was inactive.

In the case of `CCCCCCCCCCCCOS(=O)(=O)O`, the compound was classed as inactive.

On to `Cc1[nH]nc2c1N=C(c1ccccc1Cl)c1cc([N+](=O)[O-])ccc1N2`, for which the AC50 is 0.432 µM (active).

Turning to `CCCCC=O`, the result was inactive.

Turning to `CN(C)CCOC(c1ccccc1)c1ccccc1`, the compound was called inactive.

For the compound `N=C(N)c1ccc(OCCCCCOc2ccc(C(=N)N)cc2)cc1`, the compound was classed as inactive.

Regarding `O=C(c1ccccc1)c1ccccc1`, the outcome was inactive.

With `O=C(CCCN1CCC(O)(c2ccc(Cl)cc2)CC1)c1ccc(F)cc1`, the AC50 was 51.7 µM (active).

As to `CCCCCCCCCCCCCCC`, the outcome was inactive.

With `CCCCc1oc2ccccc2c1C(=O)c1cc(I)c(OCCN(CC)CC)c(I)c1`, the compound was classed as inactive.

With `CS(=O)(=O)c1ccc([C@@H](CC2CCCC2)C(=O)Nc2cnccn2)cc1Cl`, the call was inactive.

Consider `CC(=O)Nc1ccc(O)cc1`, for which the compound was classed as inactive.

A short description of the next test: APR_HepG2_MitoticArrest_72hr: Apredica 72-hour HepG2 Assay for Mitotic Arrest (AID 2282918). The note with it: high-content imaging, actives raise or lower the signal. A digest of the protocol:
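HepG2, 72 hr exposure, 0.39–200 uM in duplicate, 0.5% v/v DMSO final. Formaldehyde-fixed, Triton-permeabilized, anti-phospho-histone H3/FITC plus Hoechst. ArrayScan imaging at 20x; curves fit bidirectionally against DMSO baseline.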
Take `CN(Cc1cnc2nc(N)nc(N)c2n1)c1ccc(C(=O)N[C@@H](CCC(=O)O)C(=O)O)cc1`: the outcome was inactive.

`O=C1NS(=O)(=O)c2ccccc21`: the compound was classed as inactive.

For the compound `CCCCCCCCCCCCOS(=O)(=O)O`, the result was inactive.

On to `Cc1[nH]nc2c1N=C(c1ccccc1Cl)c1cc([N+](=O)[O-])ccc1N2`, for which the AC50 was 28.8 µM (active).

Regarding `CCCCC=O`, the compound was called inactive.

Take `CN(C)CCOC(c1ccccc1)c1ccccc1`: the AC50 was 111 µM (active).

Take `N=C(N)c1ccc(OCCCCCOc2ccc(C(=N)N)cc2)cc1`: the concentration at half-maximal activity (AC50) is 21.6 µM (active).

`O=C(c1ccccc1)c1ccccc1`: the result was inactive.

As for `O=C(CCCN1CCC(O)(c2ccc(Cl)cc2)CC1)c1ccc(F)cc1`, the AC50 is 19.8 µM (active).

`CCCCCCCCCCCCCCC`: the result was inactive.

For `CCCCc1oc2ccccc2c1C(=O)c1cc(I)c(OCCN(CC)CC)c(I)c1`, the AC50 was 8.51 µM (active).

For the compound `CS(=O)(=O)c1ccc([C@@H](CC2CCCC2)C(=O)Nc2cnccn2)cc1Cl`, the outcome was inactive.

`CC(=O)Nc1ccc(O)cc1`: the call was inactive.
